Data reported in publication PMC4552634, “A New Set of Chemical Starting Points with Plasmodium falciparum Transmission-Blocking Potential for Antimalarial Drug Discovery” (PLoS ONE, 2015).
Out of some 13,000 compounds screened, about 3,200 (25%) showed an effect of 50% or more. The list shows a part of the results.

What follows are molecules tested on P. falciparum stage V gametocytes. Details: 48 h, 5 µM; inhibitor.
Design: BacTiter-Glo ATP luminescence viability of purified stage V gametocytes in 384-well plates, per cent inhibition versus DMSO

SMILES | % Inhibition [%]
O=C(C1CCCC1)N1CCOC(CCN2CCC(c3ccccc3)CC2)(c2ccc(Cl)c(Cl)c2)C1 (stereo not drawn) [TCMDC-135327] | -12.01
COc1ccc(NC(=O)/C=C/c2ccccc2Cl)cc1OCCN1CCC(NCc2cccnc2)CC1 [TCMDC-140758] | -13.35
COc1ccc2c(c1)C(C)(CCCN(C)C)C(=O)N2C (stereo not shown) [TCMDC-138945] | 13.31
O=C(/C=C/c1ccc(Cl)c(Cl)c1)NC1CCC(CN2CCC(Cc3cc4ccccc4[nH]3)CC2)CC1 (stereo not shown) [TCMDC-140232] | -17.26
Oc1cc(Nc2ccnc3cc(-c4ccc(CN5CCCCC5)o4)ccc23)c(Cl)cc1F [TCMDC-138485] | 11.9
CC1CCCCN1CCCNc1nc(NCc2ccccc2)c2ccccc2n1 (stereo not drawn) [TCMDC-137771] | 108.4
FC(F)(F)c1ccc2c(C=Cc3ccncc3)c[nH]c2c1 [TCMDC-137257] | 12.06
FC(F)c1nc2ccccc2n1-c1nc(N2CCOCC2)nc(N2CCOCC2)n1 [TCMDC-137004] | 98.45
Oc1ccc2nc(N3CCNCC3)nc(NCCCc3ccccc3)c2c1 [TCMDC-138362] | -3.438
COc1ccc2nc(-c3cc(-c4ccc(NC(=O)C(C)C)cc4)cnc3N)[nH]c2c1 [TCMDC-135322] | 10.64
NC(=O)c1cccc(CN2Cc3ccccc3OC3(CCN(Cc4c[nH]c5cnccc45)CC3)C2)c1 [TCMDC-133382] | -16.29
CN1CCCN(c2ccnc3cc4c(cc23)N(C(=O)c2ccc(Cl)c(Cl)c2)CC4)CC1 [TCMDC-140242] | 99.6
Cc1cc(C)nc(-n2[nH]c(C)c(Cc3ccc(C(C)(C)C)cc3)c2=O)n1 [TCMDC-125382] | 16.36
CN1CCC(NCc2ccc(-c3cnc(NCc4ccccc4)nc3)cc2)CC1 [TCMDC-134120] | 82.56
Cc1[nH]c(C)c(-c2ccc(Oc3ccc(OC(F)(F)F)cc3)cc2)c(=O)c1I [TCMDC-137387] | 20.63
CCC(C)NC(=O)Nc1ccc(-c2cccc(-c3nc4ccc(C(F)(F)F)cc4[nH]3)c2)cc1 (stereo not shown) [TCMDC-133240] | 1.328
CC(=NO)C1=C(O)C(c2ccccc2)N(c2ccccc2)C1=O (stereo not shown) [TCMDC-131673] | 13.72
O=C(NCc1ccc(F)cc1)Nc1ccc(-c2ccc(-c3nc4ccccc4[nH]3)cc2)cc1 [TCMDC-133299] | -2.169
CC(C)c1cn2c3c(cc(C(=O)N[C@@H](Cc4ccccc4)[C@H](O)CNC4CCCCC4)cc13)N(C)S(=O)(=O)CC2 [TCMDC-135533] | 94.75

SMILES | % Inhibition [%]
Cc1ccc2nc(C)n(C3CCN(C(=O)Cc4ccccc4C)CC3)c2c1 [TCMDC-124795] | 76.45
O=C(/C=C/c1ccc(Cl)c(Cl)c1)NCCCCCN1CCC(C(=O)Nc2cccc(Cl)c2)CC1 [TCMDC-136120] | -13.38
Nc1nc(N)c2c(ccc3nccc32)[nH]1 [TCMDC-124301] | -21.41
CN(C)CC(=O)Nc1cccc(Nc2nccc(NCC(O)c3ccccc3)n2)c1 (stereo not shown) [TCMDC-136472] | 19.31
COC(=O)C(C)(C)c1ccc(CC(C)NCC(O)c2cccc(C(F)(F)F)c2)cc1 (stereo not drawn) [TCMDC-131482] | 7.113
COc1ccc2ncc(Cl)c(CCN3CCC(NCc4ccc5c(n4)NC(=O)CS5)CC3)c2c1 [TCMDC-141807] | -3.776
Cc1[nH]c(C)c(-c2ccc(OCCOc3ccc(C(F)(F)F)cn3)cc2)c(=O)c1Br [TCMDC-135554] | 40.45
Cc1[nH]c2ccccc2c1C(=O)C(C)Sc1nnc(-c2ccccc2F)o1 (stereo not drawn) [TCMDC-125312] | 68.46
CC(=O)Nc1ncc(C(=O)Nc2cccc(-c3cccc(-c4nc5ccc(F)cc5[nH]4)c3)c2)s1 [TCMDC-136914] | -0.106
COc1ccccc1NC(=O)OC(COc1ccc(N)cc1)CN1CC=C(c2ccccc2)CC1 (stereo not drawn) [TCMDC-136486] | 60.38
O=C(Nc1ccc([N+](=O)[O-])cc1)Nc1cc(C(F)(F)F)ccc1F [TCMDC-124367] | -37.77
CCOc1cc(CNCCCCCCNCc2cc(OCC)c(OCC)c3ccccc23)c2ccccc2c1OCC [TCMDC-137939] | 106
O=c1cc(N2CCNCC2)c(Cl)nn1Cc1ccc(NS(=O)(=O)c2ccc(Oc3ccccc3)cc2)cc1 [TCMDC-141701] | 10.25
CS(=O)(=O)c1cccc(-c2cnc(N)c3cc(-c4cccc(F)c4)ccc23)c1 [TCMDC-134493] | 8.942
NC(=NCc1ccccc1)Nc1cccc(Cc2ccccc2)n1 [TCMDC-138951] | 107.9
O=C(Nc1cccc(-c2cccc(CN3CCCC3)c2)c1)c1cccc(Cl)c1 [TCMDC-132659] | 85.38
N#Cc1ccc(N(CCCO)Cc2ccccc2C(F)(F)F)cc1C(F)(F)F [TCMDC-134689] | 3.655
O=C(N[C@@H](Cc1ccccc1)[C@H](O)CNC1CCCc2ccccc21)c1cc(C2CCCC2)cc(N2CCCC2=O)c1 (stereo partly shown) [TCMDC-134656] | -0.2102
